Calls of active or inactive are those of the source.
Assays:
[1] = test system: PRMT1 (protein arginine N-methyltransferase 1); test: PRMT1 binders on small-molecule microarrays, primary screen, biochemical, small-molecule microarray, 635 nm fluorescence (AID 1088); conditions: small-molecule microarray binding, higher = more signal;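 further: binding of Prmt1 protein to compounds spotted on small-molecule microarray slides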
[2] = yeast growth modulation, basal conditions, primary screen, YJM789 clinical isolate, OD600, 24 h (AID 1089);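 further: growth of clinical yeast isolate S. cerevisiae YJM 789 seeded 1000 cells per well; test concentration not given here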; conditions: S. cerevisiae YJM789 growth, higher = more signal, called active from +8 up or from −8 down
[3] = fission yeast growth modulation, primary screen, strain 972, OD600, 24 h, no modulator (AID 1090);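 further: basal condition with compound alone and no growth modifier present; test concentration not given here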; conditions: S. pombe 972 growth, higher = more signal, called active from +8 up or from −8 down
[4] = S. cerevisiae growth modulation with rapamycin, primary screen, strain BY4716, OD600, 96 h (AID 1091); conditions: higher = more signal, called active from +8 up or from −8 down; further: test concentration not given here
[5] = target: Torsin-1A-interacting protein 2 (Homo sapiens) (UniProt Q8NFQ8); test: LULL1 binders on small-molecule microarray, primary screen, cell lysate, human LULL1 lysate, 635/667 nm fluorescence (AID 1092); conditions: hLULL1 lysate binding, 635 nm fluorescence, higher = more signal;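 further: probe is lysate of COS7 cells overexpressing human LULL1; score merges per-feature 667 nm fluorescence with signal-to-noise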
Sequence of Torsin-1A-interacting protein 2 (Homo sapiens) (Q8NFQ8 whole entry, looked up): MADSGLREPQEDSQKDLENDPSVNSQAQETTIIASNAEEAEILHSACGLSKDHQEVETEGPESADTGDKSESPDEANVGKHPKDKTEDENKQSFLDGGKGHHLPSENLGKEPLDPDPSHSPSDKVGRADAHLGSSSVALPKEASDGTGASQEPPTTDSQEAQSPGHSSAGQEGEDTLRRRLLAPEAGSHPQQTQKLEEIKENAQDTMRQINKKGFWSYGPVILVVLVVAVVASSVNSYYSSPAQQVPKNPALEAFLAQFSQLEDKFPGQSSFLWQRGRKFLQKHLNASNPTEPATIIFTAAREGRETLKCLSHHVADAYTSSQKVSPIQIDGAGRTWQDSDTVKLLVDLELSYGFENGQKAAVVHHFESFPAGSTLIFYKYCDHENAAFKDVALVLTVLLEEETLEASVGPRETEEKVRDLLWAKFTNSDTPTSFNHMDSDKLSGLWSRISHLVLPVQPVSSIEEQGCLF

[6] = E. coli growth modulation, two-sided OD650, primary screen, E. coli filamentation project, strain DRC41, 24 h (AID 1093); conditions: OD650, 24 h, higher = more signal, called active from +8 up or from −8 down;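 further: MC1000 strain lacking acrAB efflux and sulA so SOS filamentation is blocked; test concentration not given here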
[7] = small-molecule microarray binders of probe aLefty2, primary screen, biochemical, biotinylated probe, 635/667 nm fluorescence (AID 1094); conditions: higher = more signal;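 further: score merges spot fluorescence near 667 nm with spot signal-to-noise ratio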
[8] = test system: Noggin (protein binding on small-molecule microarray); test: Noggin binders on small-molecule microarray, primary screen, biochemical, 635/667 nm fluorescence (AID 1095); conditions: 635 nm fluorescence, higher = more signal;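 further: score merges 667 nm feature fluorescence with signal to noise over triplicate slides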
[9] = target: Neurogenic locus notch homolog protein 3 (Homo sapiens) (UniProt Q9UM47); test: NOTCH3 binders on small-molecule microarray, primary screen, biochemical, 635/667 nm fluorescence (AID 1096); conditions: NOTCH3 binding, 635 nm fluorescence, higher = more signal
Sequence of Neurogenic locus notch homolog protein 3 (Homo sapiens) (Q9UM47 whole entry, looked up): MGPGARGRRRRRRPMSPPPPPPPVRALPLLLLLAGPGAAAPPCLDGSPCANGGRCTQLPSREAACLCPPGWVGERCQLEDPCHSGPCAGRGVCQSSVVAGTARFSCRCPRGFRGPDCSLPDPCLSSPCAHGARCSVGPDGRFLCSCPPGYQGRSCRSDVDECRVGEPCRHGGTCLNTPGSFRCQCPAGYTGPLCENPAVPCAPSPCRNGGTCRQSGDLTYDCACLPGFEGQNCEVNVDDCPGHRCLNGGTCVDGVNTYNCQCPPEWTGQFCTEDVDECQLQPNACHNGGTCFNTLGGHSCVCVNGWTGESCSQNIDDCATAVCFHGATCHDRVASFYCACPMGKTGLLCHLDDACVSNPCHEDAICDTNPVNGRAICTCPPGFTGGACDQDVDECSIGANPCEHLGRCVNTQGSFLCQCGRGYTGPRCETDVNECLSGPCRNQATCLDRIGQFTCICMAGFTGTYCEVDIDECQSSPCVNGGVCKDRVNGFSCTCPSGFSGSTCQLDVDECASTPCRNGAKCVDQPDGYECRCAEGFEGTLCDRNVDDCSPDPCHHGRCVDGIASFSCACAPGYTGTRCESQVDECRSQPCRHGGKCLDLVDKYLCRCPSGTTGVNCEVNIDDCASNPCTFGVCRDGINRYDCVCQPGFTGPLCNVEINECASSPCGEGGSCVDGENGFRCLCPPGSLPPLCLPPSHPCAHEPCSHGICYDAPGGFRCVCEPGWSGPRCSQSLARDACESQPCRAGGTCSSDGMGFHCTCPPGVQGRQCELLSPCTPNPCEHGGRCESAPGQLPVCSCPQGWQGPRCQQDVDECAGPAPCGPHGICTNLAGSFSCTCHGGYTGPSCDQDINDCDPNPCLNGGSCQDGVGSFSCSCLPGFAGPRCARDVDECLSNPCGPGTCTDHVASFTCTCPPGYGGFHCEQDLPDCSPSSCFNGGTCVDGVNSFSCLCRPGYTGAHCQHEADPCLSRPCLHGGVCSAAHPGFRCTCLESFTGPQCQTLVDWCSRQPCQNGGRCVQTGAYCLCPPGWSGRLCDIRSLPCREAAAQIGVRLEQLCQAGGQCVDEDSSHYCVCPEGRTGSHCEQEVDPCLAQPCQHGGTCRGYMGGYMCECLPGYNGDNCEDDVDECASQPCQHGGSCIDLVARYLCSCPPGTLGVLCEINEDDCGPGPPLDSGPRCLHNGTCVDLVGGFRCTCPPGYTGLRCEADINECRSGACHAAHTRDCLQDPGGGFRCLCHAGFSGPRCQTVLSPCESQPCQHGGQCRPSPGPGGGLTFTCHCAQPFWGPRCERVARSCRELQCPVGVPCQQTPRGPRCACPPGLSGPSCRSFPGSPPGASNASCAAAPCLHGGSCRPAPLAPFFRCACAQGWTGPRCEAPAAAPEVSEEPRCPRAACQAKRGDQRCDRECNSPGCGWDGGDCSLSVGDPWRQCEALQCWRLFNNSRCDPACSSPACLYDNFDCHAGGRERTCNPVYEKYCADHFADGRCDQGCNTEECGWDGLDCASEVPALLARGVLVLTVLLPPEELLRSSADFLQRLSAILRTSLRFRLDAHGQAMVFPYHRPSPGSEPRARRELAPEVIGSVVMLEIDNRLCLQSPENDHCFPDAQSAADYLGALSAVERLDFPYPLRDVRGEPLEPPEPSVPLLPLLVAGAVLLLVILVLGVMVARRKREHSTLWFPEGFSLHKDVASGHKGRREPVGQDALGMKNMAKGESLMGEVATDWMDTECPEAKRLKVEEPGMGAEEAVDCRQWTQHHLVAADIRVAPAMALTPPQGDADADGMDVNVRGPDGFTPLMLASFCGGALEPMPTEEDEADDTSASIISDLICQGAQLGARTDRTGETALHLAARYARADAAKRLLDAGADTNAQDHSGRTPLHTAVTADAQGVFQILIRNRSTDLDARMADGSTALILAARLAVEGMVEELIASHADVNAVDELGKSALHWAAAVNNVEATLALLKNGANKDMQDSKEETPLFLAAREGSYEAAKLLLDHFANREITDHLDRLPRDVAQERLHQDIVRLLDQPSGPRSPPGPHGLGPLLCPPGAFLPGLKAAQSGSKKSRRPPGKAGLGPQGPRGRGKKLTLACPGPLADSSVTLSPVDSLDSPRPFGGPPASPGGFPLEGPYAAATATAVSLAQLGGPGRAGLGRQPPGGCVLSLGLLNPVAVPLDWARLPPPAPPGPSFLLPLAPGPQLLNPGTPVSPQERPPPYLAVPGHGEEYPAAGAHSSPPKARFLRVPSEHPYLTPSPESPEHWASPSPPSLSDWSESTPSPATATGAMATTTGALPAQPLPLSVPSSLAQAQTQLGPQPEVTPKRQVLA

[10] = small-molecule microarray binders of probe aEGFR, primary screen, biochemical, biotinylated probe, 635/667 nm fluorescence (AID 1097); conditions: higher = more signal;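 further: probe is a biotinylated anti-EGFR antibody binding compounds printed on slides; score combines fluorescence near 667 nm and signal to noise of each spot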

| SMILES | composite z-score [1] | z-score [2] | z-score [3] | z-score [4] | composite z-score [5] | z-score [6] | composite z-score [7] | composite z-score [8] | composite z-score [9] | composite z-score [10] |
| --- | --- | --- | --- | --- | --- | --- | --- | --- | --- | --- |
| CCCC[C@@H]1C[C@H]1[C@@H](NC(=O)c1ccc(C(F)(F)F)cc1)c1ccc(C(=O)OC)cc1 | 0.715 | 0.119 (inactive) | -3.29 (inactive) | -0.898 (inactive) | 0.888 | 0.255 (inactive) | 0.293 | 0.747 | 0.812 | 0.695 |
| COc1ccc(C(O)C2C=CC3C(=O)N(C)C(=O)C3N2Nc2ccc([N+](=O)[O-])cc2[N+](=O)[O-])cc1OCc1ccccc1 (stereo not given) | 1.35 | 0.932 (inactive) | 1.01 (inactive) | 0.839 (inactive) | 2.96 | -0.636 (inactive) | 0.468 | 0.0404 | 1.06 | 0.349 |
| CC(C)C[C@@H]1NC(=O)[C@@H]2C[C@H](C(=O)O)[C@H](c3ccc(O)cc3)N2C1=O | 1.54 | -1.45 (inactive) | -1.34 (inactive) | -0.42 (inactive) | 1.77 | 2.31 (inactive) | -0.0433 | 1.02 | 1.09 | 0.0226 |
| CC(=O)c1ccc(C(O)C2C=CC3C(=O)N(C)C(=O)C3N2NC(=O)OC(C)(C)C)cc1 (stereo not given) | 1.54 | 0.269 (inactive) | 1.08 (inactive) | 1.59 (inactive) | 3.47 | -1.24 (inactive) | 0.236 | -0.465 | 1.11 | 0.357 |
| COC(=O)[C@@]1(Cc2ccc(OC)cc2)[C@H]2c3cc(C(=O)N4CCCC4)n(CCc4ccc(OC)c(Br)c4)c3C[C@H]2CN1C(=O)c1ccccc1 | -1.11 | 0.0024 (inactive) | 0.111 (inactive) | -0.751 (inactive) | 3.27 | 0.615 (inactive) | 0.153 | -0.802 | -0.0445 | -0.0357 |
| O=C1C2C=CC(C(O)C(c3ccccc3)c3ccccc3)N(Nc3ccccc3)C2C(=O)N1c1ccccc1 (stereo not given) | 1.55 | 0.838 (inactive) | 0.0855 (inactive) | 0.281 (inactive) | 3.23 | -1.15 (inactive) | 0.0731 | 0.351 | 1.03 | 0.056 |
| C=CCC(OC(C)=O)[C@@H]1[C@@H](N(Cc2ccc(-c3cccc(C(F)(F)F)c3)o2)C(=O)Cc2ccc(F)cc2)c2cc(OCCCO)ccc2N1C(=O)c1ccc2ccccc2n1 (stereo not given in full) | -1.08 | -0.203 (inactive) | 0.15 (inactive) | -0.522 (inactive) | -0.452 | -1.08 (inactive) | -0.0415 | -0.436 | -0.768 | -0.157 |
| CC1CC/C=C\[C@H]2OC34C=CCN(c5ccc(Cl)cc5)C(=O)[C@H]3N(CCCO)C(=O)[C@]4(C)C2C(=O)O1 (stereo not given in full) | -1.33 | 0.0887 (inactive) | -0.117 (inactive) | 1.13 (inactive) | -0.265 | -0.643 (inactive) | -0.154 | -0.774 | -0.105 | -0.151 |
| C=C(COC)/C(=C/C[C@H](OC(=O)c1ccncc1)c1ccc(OCCO)cc1)c1cc(C(=O)OC)ccc1OC | 1.41 | -0.823 (inactive) | -1.2 (inactive) | -0.649 (inactive) | 2.28 | 1.59 (inactive) | -0.0337 | 1.01 | 1.1 | -0.0828 |
| C=CC[C@@]12N=C(c3ccc(OCCCO)cc3)O[C@@H]1c1ccccc1N(Cc1ccccc1)C2=O | 1.54 | -0.965 (inactive) | -1.53 (inactive) | 1.86 (inactive) | 3.14 | 1.12 (inactive) | 0.145 | 1.72 | 1.08 | 0.0631 |
| C=C(COC)C(=O)CC[C@@H](OC(C)=O)c1ccc(OCCO)cc1 | 1.07 | 0.0756 (inactive) | -2.44 (inactive) | -0.056 (inactive) | 0.276 | -0.0345 (inactive) | -0.159 | 0.482 | 0.512 | -0.21 |
| COC(=O)[C@@]1(Cc2ccc(OC)cc2)[C@H]2c3cc(C(=O)N(C)C)n(Cc4ccsc4Br)c3C[C@H]2CN1C(=O)c1ccccc1 | -0.323 | 1.36 (inactive) | 1.51 (inactive) | 1.53 (inactive) | 3.41 | 0.126 (inactive) | 0.599 | -0.56 | 0.251 | 0.301 |
| C=CC(CO)NC(=O)OCC1c2ccccc2-c2ccccc21 (stereo not given) | -0.341 | -1.2 (inactive) | -0.0715 (inactive) | -0.29 (inactive) | -0.652 | -0.77 (inactive) | -0.145 | 0.497 | 0.493 | -0.0192 |
| CC(C)CNC(=O)[C@@]1(C)c2ccccc2C(=O)N(Cc2cc(F)cc(C(F)(F)F)c2)[C@H]1c1ccc(CO)cc1 | 1.56 | -1.08 (inactive) | -0.428 (inactive) | -0.629 (inactive) | 2.6 | 0.149 (inactive) | -0.0172 | 0.602 | 0.616 | -0.165 |
